Most compounds without a hit are left out; they make up all but 12% or so of the library.
OTUD3 block: inhibitors of human OTUD3 deubiquitinase. purified OTUD3, Ub-rhodamine fluorescence, 2 h. AID 1645858. 47,000 tested, 0.7% active. inhibition, % at 25 µM
Target sequence (Q5T2D3 whole entry, looked up): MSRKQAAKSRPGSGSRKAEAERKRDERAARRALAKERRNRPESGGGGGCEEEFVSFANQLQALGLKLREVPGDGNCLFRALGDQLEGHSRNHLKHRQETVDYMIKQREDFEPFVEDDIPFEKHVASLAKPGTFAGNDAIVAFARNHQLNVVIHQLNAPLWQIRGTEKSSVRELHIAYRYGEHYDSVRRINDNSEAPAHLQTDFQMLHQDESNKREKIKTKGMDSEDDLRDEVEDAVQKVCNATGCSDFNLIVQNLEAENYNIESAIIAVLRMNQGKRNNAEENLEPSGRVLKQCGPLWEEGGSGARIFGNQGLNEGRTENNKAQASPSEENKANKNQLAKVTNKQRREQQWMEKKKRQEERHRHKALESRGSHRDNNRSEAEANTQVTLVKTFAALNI
USP17 inh: human USP17-like deubiquitinase inhibition; inhibition, % at 50 µM; A8MUK1; AID 1645855; 47,000 tested, 6.5% active; purified USP17, Ub-rhodamine cleavage fluorescence, 3 h
USP28 inh: inhibitors of human USP28 deubiquitinase; inhibition, % at 25 µM; purified USP28, Ub-rhodamine cleavage fluorescence, 30 min; Q96RU2; AID 1645857; 47,000 tested, 3% active
USP30 block: inhibitors of human USP30 deubiquitinase; Q70CQ3; inhibition, % at 25 µM; purified USP30, Ub-rhodamine cleavage fluorescence; 47,000 tested, 5.3% active
* marks the source's active call; other numbers are inactive results. Cut-off read from the data, not from the text of the source: active = inhibition above about 30%; inactive = the rest.

For CN(C)c1ccc(-c2noc(C(=O)NCc3ccccn3)n2)cc1 the results were OTUD3 block 1, USP17 inh 45*, USP28 inh 14 and USP30 block 8.
Cc1ccc(OCCn2c(=N)n(C(C)C)c3ccccc32)cc1 was read as OTUD3 block 1, USP17 inh 8, USP28 inh 78* and USP30 block 28.
CCc1ccc(OCC(=O)Nc2c(C)nc3scc(C)n3c2=O)cc1 was read as OTUD3 block -6, USP17 inh -7, USP28 inh -4 and USP30 block -5.
Screening Fc1ccc(-c2nc(C3CC3)ncc2-c2nnnn2-c2ccccc2)c(F)c1 returned OTUD3 block 10, USP17 inh 12, USP28 inh 13 and USP30 block 19.
For COc1cc2c(cc1OC)-c1cc(Oc3ccc(C)c(C)c3)nc(=O)n1CC2 the results were OTUD3 block -71, USP17 inh -43, USP28 inh -160 and USP30 block -463.
`COc1cccc(-c2ocnc2C(=O)Nc2ccc(C)cc2C)c1` gave OTUD3 block 11, USP17 inh 39*, USP28 inh 14 and USP30 block 34*.
Screening COc1ccc(NC(=O)C2c3ccccc3C(=O)N(C3CCCC3)C2c2cccs2)cc1OC (stereo not drawn) returned OTUD3 block 17, USP17 inh 56*, USP28 inh 26 and USP30 block 16.
For CC(C)n1c(=O)c2nscc2n(CC(=O)N2CCN(c3ccccc3)CC2)c1=O the results were OTUD3 block 0, USP17 inh 1, USP28 inh -10 and USP30 block 1.
For Cc1ccc2c(c1)[nH]c1c(=O)n(Cc3cccnc3)cnc12 the results were OTUD3 block 10, USP17 inh 31*, USP28 inh 20 and USP30 block 24.
For Cc1ccc(CNC(=O)CN2C(=O)c3ccccc3C2c2c(-c3ccccc3)[nH]c3ccccc23)o1 (stereo not drawn) the results were OTUD3 block 2, USP17 inh 37*, USP28 inh 4 and USP30 block -15.
`O=C1CC(O)C(C2=CC(=O)c3c(O)cccc3C2=O)O1` (stereo not drawn) gave OTUD3 block 71*, USP17 inh 71*, USP28 inh 83* and USP30 block 8.
O=C(NC(Cc1ccccc1)c1nc2ccccc2[nH]1)c1ccccc1-c1ccccc1 (stereo not drawn) was read as OTUD3 block -12, USP17 inh 40*, USP28 inh -10 and USP30 block -51.
Screening Cn1c(=O)c2c(ncn2CC(=O)OCC(=O)Nc2ccc3c(c2)CCC3)n(C)c1=O returned OTUD3 block -8, USP17 inh -14, USP28 inh 10 and USP30 block -13.
For Cc1ccc(S(=O)(=O)N2CCC(C(=O)OCC(=O)Nc3ccc4c(c3)CCC4)CC2)cc1C the results were OTUD3 block 10, USP17 inh 8, USP28 inh 15 and USP30 block 9.
Cc1noc(NS(=O)(=O)c2ccc(NC(=O)COc3ccc(N(C)C(=O)c4ccc(Cl)cc4)cc3)cc2)c1C was read as OTUD3 block 0 and USP17 inh -28.
For COc1cccc(CNS(=O)(=O)c2ccc3c(c2)CCCN3C(=O)C2CCC2)c1 the results were OTUD3 block 0, USP17 inh 2, USP28 inh 30* and USP30 block 0.
CN1C[C@@]23CN(C(=O)c4ccccn4)C[C@@H](C[C@@H]2S1(=O)=O)O3 was read as OTUD3 block 4, USP17 inh 2, USP28 inh 2 and USP30 block 9.
`Cn1c(N2CCCCCC2)nc2c1c(=O)n(Cc1ccc(Cl)cc1)c(=O)n2C` gave OTUD3 block 9, USP17 inh 2, USP28 inh 11 and USP30 block 39*.
Screening CCn1c(SCC(=O)Nc2ccc(C)c(Cl)c2)nnc1-c1ccc2c(c1)OCCO2 returned OTUD3 block 12, USP17 inh 17, USP28 inh 4 and USP30 block 40*.
For CN1CCCc2cc(C(=O)NCc3ccccc3)sc21 the results were OTUD3 block -14, USP17 inh -20, USP28 inh -6 and USP30 block -12.
Screening Cc1occc1C(=O)N1CC[C@@H]2CN(Cc3ccncc3)CCO[C@@H]2C1 returned OTUD3 block 1 and USP17 inh -20.
Screening Cc1cc(C)cc(-n2ccn3cc(-c4cccc(Cl)c4)nc3c2=O)c1 returned OTUD3 block -12, USP17 inh 45*, USP28 inh -5 and USP30 block -35.
For O=C(Nc1cccnc1)NC1CCCCC1 the results were OTUD3 block -1, USP17 inh -13, USP28 inh 0 and USP30 block -16.
Screening O=C(NCc1ccncc1)c1nc(-c2ccncc2)no1 returned OTUD3 block -1, USP17 inh -6, USP28 inh -2 and USP30 block -1.
For CN(C)c1ccc(C2CC(c3ccc(Br)cc3)=NN2C(=O)CCC(=O)O)cc1 (stereo not drawn) the results were OTUD3 block 13, USP17 inh 32*, USP28 inh 23 and USP30 block 26.
For CC(=O)Nc1cc(C(=O)NC(C)c2ccccc2)c2ccc(C)nc2c1 (stereo not drawn) the results were OTUD3 block -16, USP17 inh -4, USP28 inh -11 and USP30 block -74.
COc1ccc(-c2nnc(-c3ccc(-n4ccnc4)nc3)o2)c(OC)c1 was read as OTUD3 block 8, USP17 inh 7, USP28 inh 1 and USP30 block 4.
Screening CC1(C)Cc2c(sc3nc(Cc4ccccc4)nc(SCC(=O)Nc4ccccc4)c23)CO1 returned OTUD3 block 26, USP17 inh 35*, USP28 inh 18 and USP30 block 56*.
O=C(NCCc1cccnc1)c1nc(-c2cn(-c3nccs3)cn2)n2ccccc12 was read as OTUD3 block -11, USP17 inh 45*, USP28 inh -5 and USP30 block -108.
Screening O=C(CSc1nnc(Cc2ccccc2)o1)N1CCc2ccccc21 returned OTUD3 block -2, USP17 inh 42*, USP28 inh -3 and USP30 block 11.
Screening O=C(c1ccco1)N(CCCn1ccnc1)c1nc2c(F)cccc2s1 returned OTUD3 block -5, USP28 inh -1 and USP30 block 0.
For COc1cccc(N2CC(=O)Nc3c(oc4nc(-c5ccccc5)cc(C)c34)C2=O)c1 the results were OTUD3 block 22, USP17 inh 3, USP28 inh 4 and USP30 block 37*.
`Cn1c(N2CCCCCC2)nc2c1c(=O)n(Cc1ccccc1Cl)c(=O)n2C` gave OTUD3 block -3, USP17 inh -9, USP28 inh -6 and USP30 block -5.
For CCCOC(=O)c1cc(NC(=O)c2cccnc2)ccc1N1CCOCC1 the results were OTUD3 block 6, USP17 inh 5, USP28 inh 8 and USP30 block 21.
`COc1ccc2cc(C(C)C(=O)NCc3cccc(NS(N)(=O)=O)c3)ccc2c1` (stereo not drawn) gave OTUD3 block 9, USP17 inh 6, USP28 inh 20 and USP30 block 42*.

Screening data as filed in PubChem.
